# Assay results taken from PubChem BioAssay (EPA / NIEHS).
# Results filed as inconclusive are left out. Calls of active or inactive are those of the source. How the source made its calls: active means hit-call score of the fitted dose curve at least 0.9, where 1 is the maximum; inconclusive means response in the unintended direction; inactive means score below 0.9.
# How the values were obtained:
# [1] = target: Androgen receptor (Homo sapiens) (UniProt P10275); test: ATG_AR_TRANS: Attagene TRANS-FACTORIAL HepG2 Assay for human Androgen Receptor (AR) (AID 2282973); conditions: HepG2 Attagene TRANS-FACTORIAL AR reporter transcription
# Summary of the method: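 HepG2 cells transiently transfected with multiplexed GAL4-UAS reporter units and chimeric NR-Gal4 fusion; 24 h compound exposure. Reporter mRNA measured by RT-PCR, 6-FAM labelling, HpaI digestion and capillary electrophoresis; gain-of-signal fitted relative to DMSO baseline.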
# [2] = target: human Ephrin type-A Receptor 2 (EphA2), EPHA2 (gene 1969) (UniProt P29317); test: NVS_ENZ_hEphA2: NovaScreen (NVS) Enzymatic Assay for human Ephrin type-A Receptor 2 (EphA2) (AID 2283155)
# Summary of the method: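 Cell-free recombinant EphA2 kinase with specific substrate, 1 h, fluorescence with electrophoretic mobility-shift separation of substrate and product. Primary screen at 25 uM in duplicate; hits retested in singleton concentration-response up to 50 uM, referenced to DMSO.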
# [3] = target: human p21 Activated Kinase 4 (PAK4), PAK4 (gene 10298) (UniProt O96013); test: NVS_ENZ_hPAK4: NovaScreen (NVS) Enzymatic Assay for human p21 Activated Kinase 4 (PAK4) (AID 2283189)
# Summary of the method: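 Cell-free recombinant human PAK4 activity assay; fluorescent substrate and product separated by electrophoretic mobility shift, read 1 h after dosing. Initially tested in duplicate at 25 uM, relative to DMSO baseline.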
# [4] = target: human Protein Tyrosine Phosphatase Receptor Type C (PTPRC), PTPRC (gene 5788) (UniProt P08575); test: NVS_ENZ_hPTPRC: NovaScreen (NVS) Enzymatic Assay for human Protein Tyrosine Phosphatase Receptor Type C (PTPRC) (AID 2283212)
# Summary of the method: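 Yeast-extracted human PTPRC used in a cell-free colorimetric enzyme activity read-out, 1 h after dosing. Primary screen in duplicate at 25 uM; actives rerun in concentration-response up to 50 uM, DMSO as baseline.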
# [5] = target: rat Acetylcholinesterase (AChE), Ache (gene 83817) (UniProt P37136); test: NVS_ENZ_rAChE: NovaScreen (NVS) Enzymatic Assay for rat Acetylcholinesterase (AChE) (AID 2283233)
# Summary of the method: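 Rat brain membrane acetylcholinesterase activity measured colorimetrically 0.33 h after compound addition, loss of signal relative to DMSO. Primary screen in duplicate at 25 uM; actives re-run as concentration-response with 50 uM top concentration.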
# [6] = target: Voltage-dependent N-type calcium channel subunit alpha-1B (Rattus norvegicus) (UniProt Q02294); test: NVS_IC_rCaChN: NovaScreen (NVS) Ion Channel Assay for rat Calcium Channel, Type N (CaChN) (AID 2283317)
# [7] = target: Norway rat Vesicular Monoamine Transporter (VMAT2), neurotransmitter transporter, Slc18a2 (gene 25549) (UniProt Q01827); test: NVS_TR_rVMAT2: NovaScreen (NVS) Transporter Assay for Norway rat Vesicular Monoamine Transporter (VMAT2), neurotransmitter transporter (AID 2283376);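 further: actives lower the bound radioligand signal below the DMSO level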
# Summary of the method: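 Tissue: rat forebrain extract. Format: competitive radioligand binding, cell-free. Timepoint: 1 h. Readout: filter radiodetection/scintillation. Screen: 25 uM in duplicate, then concentration series for actives. Baseline: DMSO.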
# [8] = target: human Caspase 10 (CASP10), CASP10 (gene 843) (UniProt Q92851); test: NVS_ENZ_hCASP10: NovaScreen (NVS) Enzymatic Assay for human Caspase 10 (CASP10) (AID 2283133)
# Summary of the method: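 Recombinant human caspase-10 from E. coli, cell-free fluorogenic substrate assay read 1 h after dosing. Primary duplicate screen at 25 uM; hits (e.g. ≥30% inhibition) run singly in concentration-response up to 50 uM, normalised to DMSO.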
# [9] = test system: rat Monoamine Oxidase, MAO-A, Central (MAOAC), gene 29253; test: NVS_ENZ_rMAOAC: NovaScreen (NVS) Enzymatic Assay for rat Monoamine Oxidase, MAO-A, Central (MAOAC) (AID 2283243);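 further: potency refers to inhibition seen as signal drop below DMSO baseline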
# Summary of the method: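 Inhibition of rat brain-derived MAO-A was read by scintillation counting after 1.5 h exposure. Compounds screened first at 25 uM in duplicate, then in dose series if active.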
# Caspase-1 (Homo sapiens) = Caspase-1 (Homo sapiens) (UniProt P29466); test: NVS_ENZ_hCASP1: NovaScreen (NVS) Enzymatic Assay for human Caspase 1 (CASP1) (AID 2283132)
# Summary of the method: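 Cell-free enzymatic assay with E. coli-expressed recombinant protein; fluorescence intensity read 1 hour after dosing. Single-concentration duplicate screen at 25 uM, then concentration-response up to 50 uM; activity fitted relative to DMSO, loss of signal meaning inhibition.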
# [10] = target: human AMP-activated Protein Kinase, alpha 1 (AMPKa1), PRKAA1 (gene 5562) (UniProt Q13131); test: NVS_ENZ_hAMPKa1: NovaScreen (NVS) Enzymatic Assay for human AMP-activated Protein Kinase, alpha 1 (AMPKa1) (AID 2283130)
# Summary of the method: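 Recombinant human AMPKα1 activity was measured cell-free by fluorescent substrate conversion with electrophoretic mobility-shift separation, 1 h after dosing. Duplicate single-point screening was at 25 uM; actives (≥30% inhibition) were retested in concentration-response up to 50 uM.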
# [11] = target: human Acetylcholinesterase (AChE), ACHE (gene 43) (UniProt P22303); test: NVS_ENZ_hAChE: NovaScreen (NVS) Enzymatic Assay for human Acetylcholinesterase (AChE) (AID 2283129)
# Summary of the method: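 Cell-free colorimetric enzyme-activity assay; compounds read 0.33 hour after dosing, loss of signal vs DMSO baseline. Primary screen in duplicate at 25 uM single concentration, with active compounds retested in concentration series.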
# [12] = target: human Aurora Kinase A - serine/threonine-protein Kinase 6 (AurA), AURKA (gene 6790) (UniProt O14965); test: NVS_ENZ_hAurA: NovaScreen (NVS) Enzymatic Assay for human Aurora Kinase A - serine/threonine-protein Kinase 6 (AurA) (AID 2283142)
# Summary of the method: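 Cell-free enzymatic assay with human Aurora A, 1 hour after dosing. Fluorescent substrate turnover detected after electrophoretic mobility shift separation of substrate and product. Screened at 25 uM, actives retested in concentration-response up to 50 uM.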
# [13] = target: human MET Proto-Oncogene, Receptor Tyrosine Kinase (MET), MET (gene 4233) (UniProt P08581); test: NVS_ENZ_hMet: NovaScreen (NVS) Enzymatic Assay for human MET Proto-Oncogene, Receptor Tyrosine Kinase (MET) (AID 2283180)
# Summary of the method: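 Cell-free MET kinase assay using recombinant protein and fluorescent substrate, with mobility-shift separation; read 1 h after dosing. Primary duplicate at 25 uM; actives in singleton concentration-response to 50 uM maximum. Signal loss versus DMSO.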
# [14] = target: human NIMA (Never In Mitosis Gene A)-Related Kinase 2 (NEK2), NEK2 (gene 4751) (UniProt P51955); test: NVS_ENZ_hNEK2: NovaScreen (NVS) Enzymatic Assay for human NIMA (Never In Mitosis Gene A)-Related Kinase 2 (NEK2) (AID 2283188)
# Summary of the method: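 Cell-free NEK2 enzyme activity after 1 h exposure, read by fluorescence with electrophoretic mobility shift separating substrate and product. Primary screen in duplicate at 25 uM; actives then run as concentration series. Loss of signal versus DMSO scored.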
# [15] = target: human Protein Tyrosine Phosphatase Non-receptor Type 2 (PTPN2), PTPN2 (gene 5771) (UniProt P17706); test: NVS_ENZ_hPTPN2: NovaScreen (NVS) Enzymatic Assay for human Protein Tyrosine Phosphatase Non-receptor Type 2 (PTPN2) (AID 2283207)
# Summary of the method: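 Cell-free recombinant enzyme with fluorescent substrate, product separated by electrophoretic mobility shift; read 1 h after dosing. Primary screen single concentration (25 uM) in duplicate; actives followed in concentration series; loss of signal versus DMSO.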
# [16] = target: rat Monoamine Oxidase, MAO-B, Peripheral (MAOBP), Maob (gene 25750) (UniProt P19643); test: NVS_ENZ_rMAOBP: NovaScreen (NVS) Enzymatic Assay for rat Monoamine Oxidase, MAO-B, Peripheral (MAOBP) (AID 2283242)
# [17] = target: human Neonicotinoid receptor (NNR), CHRNA2 (gene 1135) (UniProt Q15822); test: NVS_LGIC_hNNR_NBungSens: NovaScreen (NVS) Ligand-Gated Ion Channel Assay for human Neonicotinoid receptor (NNR) (AID 2283313)
# Summary of the method: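 Radioligand displacement on human neuroblastoma membranes, 2 h, filter-based scintillation counting. Primary screen in duplicate at 25 uM; chemicals passing threshold (e.g. 30% inhibition) run singleton concentration-response to 50 uM; loss of binding fitted versus DMSO.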
# [18] = target: human Fibroblast Growth Factor Receptor 1 (FGFR1), FGFR1 (gene 2260) (UniProt P11362); test: NVS_ENZ_hFGFR1: NovaScreen (NVS) Enzymatic Assay for human Fibroblast Growth Factor Receptor 1 (FGFR1) (AID 2283159)
# Summary of the method: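 Cell-free recombinant kinase with fluorescent substrate, product separated by electrophoretic mobility shift; read 1 hour after dosing, loss of signal relative to DMSO. Initial screen in duplicate at 25 uM, actives followed in concentration series.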
# [19] = target: bovine Gamma-Aminobutyric Acid Type A Receptor BDZ, alpha 1 site (GABARa1), GABRA1 (gene 780973) (UniProt P08219); test: NVS_LGIC_bGABARa1: NovaScreen (NVS) Ligand-Gated Ion Channel Assay for bovine Gamma-Aminobutyric Acid Type A Receptor BDZ, alpha 1 site (GABARa1) (AID 2283321)
# Summary of the method: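 Radioligand competition binding on bovine cortical membranes, 0.75 h, filter-based scintillation counting. Primary single concentration 25 uM in duplicate; actives rerun in concentration-response to 50 uM max. Loss of signal fitted versus DMSO.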
# [20] = target: rat Gamma-Aminobutyric Acid Type A Receptor BDZ, alpha 6 site (GABARa6), Gabra6 (gene 29708) (UniProt P30191); test: NVS_LGIC_rGABARa6: NovaScreen (NVS) Ligand-Gated Ion Channel Assay for rat Gamma-Aminobutyric Acid Type A Receptor BDZ, alpha 6 site (GABARa6) (AID 2283339)
# Summary of the method: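 Rat cerebellar membranes; radioligand binding, filtration and scintillation counting, read 1 h after dosing. Single-concentration duplicate screen at 25 uM, then concentration-response up to 50 uM for actives; loss of signal fitted versus DMSO baseline.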
# Chain of Norway rat Vesicular Monoamine Transporter (VMAT2), neurotransmitter transporter, Slc18a2 (gene 25549) (Q01827 whole entry, looked up): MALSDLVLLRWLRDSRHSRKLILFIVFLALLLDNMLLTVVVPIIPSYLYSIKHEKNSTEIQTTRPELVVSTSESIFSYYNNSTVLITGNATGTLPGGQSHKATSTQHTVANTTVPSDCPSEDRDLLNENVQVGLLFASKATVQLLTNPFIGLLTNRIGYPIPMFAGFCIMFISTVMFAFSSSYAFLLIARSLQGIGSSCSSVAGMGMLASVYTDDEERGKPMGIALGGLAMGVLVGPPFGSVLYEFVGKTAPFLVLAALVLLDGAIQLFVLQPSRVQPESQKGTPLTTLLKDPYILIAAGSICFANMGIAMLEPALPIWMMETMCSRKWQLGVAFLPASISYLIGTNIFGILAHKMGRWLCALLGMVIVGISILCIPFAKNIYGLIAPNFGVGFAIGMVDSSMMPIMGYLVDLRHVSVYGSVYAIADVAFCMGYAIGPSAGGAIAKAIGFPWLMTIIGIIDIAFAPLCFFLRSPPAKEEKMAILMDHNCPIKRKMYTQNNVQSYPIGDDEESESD
# Chain of Androgen receptor (Homo sapiens) (P10275 whole entry, looked up, the tested form may be a part): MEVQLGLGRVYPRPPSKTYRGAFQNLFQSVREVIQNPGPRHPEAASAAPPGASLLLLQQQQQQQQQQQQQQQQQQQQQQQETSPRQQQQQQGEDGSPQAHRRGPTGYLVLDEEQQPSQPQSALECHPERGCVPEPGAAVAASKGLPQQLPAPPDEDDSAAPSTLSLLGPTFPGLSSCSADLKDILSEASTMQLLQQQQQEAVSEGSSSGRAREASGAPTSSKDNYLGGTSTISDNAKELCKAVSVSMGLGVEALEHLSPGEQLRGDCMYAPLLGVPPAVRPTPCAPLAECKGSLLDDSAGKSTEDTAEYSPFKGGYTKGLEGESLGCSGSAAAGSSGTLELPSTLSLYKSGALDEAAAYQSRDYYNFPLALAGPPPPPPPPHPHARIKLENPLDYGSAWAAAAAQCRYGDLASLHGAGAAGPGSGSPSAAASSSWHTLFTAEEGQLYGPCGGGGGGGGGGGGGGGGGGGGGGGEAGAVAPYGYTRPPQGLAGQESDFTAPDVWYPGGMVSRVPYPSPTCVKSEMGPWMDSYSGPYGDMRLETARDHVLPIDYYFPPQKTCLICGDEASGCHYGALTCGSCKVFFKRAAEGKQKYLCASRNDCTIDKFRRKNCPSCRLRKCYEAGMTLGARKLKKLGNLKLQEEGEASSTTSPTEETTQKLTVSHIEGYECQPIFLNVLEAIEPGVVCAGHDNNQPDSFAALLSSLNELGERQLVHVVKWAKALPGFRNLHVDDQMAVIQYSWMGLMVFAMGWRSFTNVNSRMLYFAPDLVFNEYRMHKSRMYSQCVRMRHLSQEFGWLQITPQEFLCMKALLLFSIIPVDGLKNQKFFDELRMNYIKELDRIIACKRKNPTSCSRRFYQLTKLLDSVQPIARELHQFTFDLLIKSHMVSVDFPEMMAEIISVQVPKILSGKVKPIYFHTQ
# Chain of human AMP-activated Protein Kinase, alpha 1 (AMPKa1), PRKAA1 (gene 5562) (Q13131 whole entry, looked up): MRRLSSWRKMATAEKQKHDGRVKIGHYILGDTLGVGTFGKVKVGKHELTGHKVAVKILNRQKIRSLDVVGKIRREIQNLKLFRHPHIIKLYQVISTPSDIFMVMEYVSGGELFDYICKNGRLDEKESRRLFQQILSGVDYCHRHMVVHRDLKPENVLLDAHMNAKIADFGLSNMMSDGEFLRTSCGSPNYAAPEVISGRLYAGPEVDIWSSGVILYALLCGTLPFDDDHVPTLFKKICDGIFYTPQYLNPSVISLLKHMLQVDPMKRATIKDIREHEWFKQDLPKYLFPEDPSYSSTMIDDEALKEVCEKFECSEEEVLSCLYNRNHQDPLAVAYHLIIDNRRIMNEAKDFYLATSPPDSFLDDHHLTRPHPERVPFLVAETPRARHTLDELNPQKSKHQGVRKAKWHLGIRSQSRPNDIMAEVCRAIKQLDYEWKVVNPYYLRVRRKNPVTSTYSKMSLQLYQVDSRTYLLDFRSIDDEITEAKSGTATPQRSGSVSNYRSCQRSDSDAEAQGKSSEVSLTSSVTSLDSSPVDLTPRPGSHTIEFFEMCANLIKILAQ
# Chain of rat Monoamine Oxidase, MAO-B, Peripheral (MAOBP), Maob (gene 25750) (P19643 whole entry, looked up): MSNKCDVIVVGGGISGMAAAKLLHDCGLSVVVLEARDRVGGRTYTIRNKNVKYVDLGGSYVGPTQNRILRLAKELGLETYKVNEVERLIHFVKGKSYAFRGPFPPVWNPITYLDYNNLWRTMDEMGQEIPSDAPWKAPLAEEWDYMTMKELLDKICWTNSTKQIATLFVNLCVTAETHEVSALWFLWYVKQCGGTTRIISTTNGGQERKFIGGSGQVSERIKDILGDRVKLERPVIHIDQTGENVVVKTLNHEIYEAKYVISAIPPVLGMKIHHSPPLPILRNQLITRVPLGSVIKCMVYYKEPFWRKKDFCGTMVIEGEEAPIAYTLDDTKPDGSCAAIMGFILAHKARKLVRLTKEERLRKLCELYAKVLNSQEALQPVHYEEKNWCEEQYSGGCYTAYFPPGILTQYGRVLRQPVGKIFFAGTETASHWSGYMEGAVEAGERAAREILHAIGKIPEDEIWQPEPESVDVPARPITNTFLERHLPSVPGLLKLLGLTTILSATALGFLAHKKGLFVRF
# Chain of human p21 Activated Kinase 4 (PAK4), PAK4 (gene 10298) (O96013 whole entry, looked up): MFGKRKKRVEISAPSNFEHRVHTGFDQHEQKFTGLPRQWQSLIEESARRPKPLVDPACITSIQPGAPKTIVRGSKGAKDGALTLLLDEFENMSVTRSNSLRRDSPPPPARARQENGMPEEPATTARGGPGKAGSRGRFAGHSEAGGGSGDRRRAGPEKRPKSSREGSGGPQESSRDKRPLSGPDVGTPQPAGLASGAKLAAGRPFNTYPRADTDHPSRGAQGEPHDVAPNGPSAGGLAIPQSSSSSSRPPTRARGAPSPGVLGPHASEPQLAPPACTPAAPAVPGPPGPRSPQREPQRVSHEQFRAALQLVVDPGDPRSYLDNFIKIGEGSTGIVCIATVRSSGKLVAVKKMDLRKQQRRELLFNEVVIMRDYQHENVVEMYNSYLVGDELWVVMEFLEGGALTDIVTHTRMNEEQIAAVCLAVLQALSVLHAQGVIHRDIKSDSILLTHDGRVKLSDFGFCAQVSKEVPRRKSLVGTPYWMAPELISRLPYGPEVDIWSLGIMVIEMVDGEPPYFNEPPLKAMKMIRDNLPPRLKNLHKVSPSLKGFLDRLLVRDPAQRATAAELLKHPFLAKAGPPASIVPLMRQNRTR
# Chain of human Ephrin type-A Receptor 2 (EphA2), EPHA2 (gene 1969) (P29317 whole entry, looked up): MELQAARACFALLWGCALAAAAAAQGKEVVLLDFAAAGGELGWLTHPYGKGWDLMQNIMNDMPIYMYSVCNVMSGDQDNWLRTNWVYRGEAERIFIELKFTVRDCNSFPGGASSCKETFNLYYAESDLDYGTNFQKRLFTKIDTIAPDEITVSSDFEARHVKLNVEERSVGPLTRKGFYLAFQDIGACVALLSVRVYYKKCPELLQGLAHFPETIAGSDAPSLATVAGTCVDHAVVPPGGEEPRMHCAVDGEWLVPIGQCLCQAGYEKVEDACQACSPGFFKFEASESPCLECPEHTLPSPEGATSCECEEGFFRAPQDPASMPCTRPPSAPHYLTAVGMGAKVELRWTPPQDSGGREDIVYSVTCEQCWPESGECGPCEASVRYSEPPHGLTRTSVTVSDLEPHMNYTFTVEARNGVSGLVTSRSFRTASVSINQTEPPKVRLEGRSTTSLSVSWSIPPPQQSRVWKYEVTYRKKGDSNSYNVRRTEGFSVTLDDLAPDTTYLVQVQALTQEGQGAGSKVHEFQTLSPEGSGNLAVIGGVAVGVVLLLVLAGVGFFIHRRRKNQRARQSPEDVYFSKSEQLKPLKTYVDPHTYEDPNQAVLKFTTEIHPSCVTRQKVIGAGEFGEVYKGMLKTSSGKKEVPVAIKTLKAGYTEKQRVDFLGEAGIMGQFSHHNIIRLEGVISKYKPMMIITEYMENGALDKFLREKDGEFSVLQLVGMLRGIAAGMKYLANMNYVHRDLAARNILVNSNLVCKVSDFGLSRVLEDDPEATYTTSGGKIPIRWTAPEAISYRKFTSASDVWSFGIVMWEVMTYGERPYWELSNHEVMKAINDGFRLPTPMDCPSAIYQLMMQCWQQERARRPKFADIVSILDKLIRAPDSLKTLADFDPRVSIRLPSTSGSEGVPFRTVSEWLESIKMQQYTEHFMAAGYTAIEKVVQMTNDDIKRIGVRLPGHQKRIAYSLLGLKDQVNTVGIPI
# Chain of bovine Gamma-Aminobutyric Acid Type A Receptor BDZ, alpha 1 site (GABARa1), GABRA1 (gene 780973) (P08219 whole entry, looked up): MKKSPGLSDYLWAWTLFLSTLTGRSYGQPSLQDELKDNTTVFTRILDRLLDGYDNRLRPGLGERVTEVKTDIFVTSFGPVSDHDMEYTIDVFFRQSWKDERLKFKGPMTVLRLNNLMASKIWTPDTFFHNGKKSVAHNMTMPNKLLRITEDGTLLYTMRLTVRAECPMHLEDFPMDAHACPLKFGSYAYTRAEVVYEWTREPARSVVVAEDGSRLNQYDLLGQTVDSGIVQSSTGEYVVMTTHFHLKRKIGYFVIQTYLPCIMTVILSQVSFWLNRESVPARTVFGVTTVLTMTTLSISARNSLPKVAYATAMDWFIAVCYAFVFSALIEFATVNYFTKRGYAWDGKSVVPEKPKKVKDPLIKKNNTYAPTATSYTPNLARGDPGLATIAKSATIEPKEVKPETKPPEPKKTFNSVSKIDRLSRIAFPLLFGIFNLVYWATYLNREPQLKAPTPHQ
# Chain of rat Gamma-Aminobutyric Acid Type A Receptor BDZ, alpha 6 site (GABARa6), Gabra6 (gene 29708) (P30191 whole entry, looked up): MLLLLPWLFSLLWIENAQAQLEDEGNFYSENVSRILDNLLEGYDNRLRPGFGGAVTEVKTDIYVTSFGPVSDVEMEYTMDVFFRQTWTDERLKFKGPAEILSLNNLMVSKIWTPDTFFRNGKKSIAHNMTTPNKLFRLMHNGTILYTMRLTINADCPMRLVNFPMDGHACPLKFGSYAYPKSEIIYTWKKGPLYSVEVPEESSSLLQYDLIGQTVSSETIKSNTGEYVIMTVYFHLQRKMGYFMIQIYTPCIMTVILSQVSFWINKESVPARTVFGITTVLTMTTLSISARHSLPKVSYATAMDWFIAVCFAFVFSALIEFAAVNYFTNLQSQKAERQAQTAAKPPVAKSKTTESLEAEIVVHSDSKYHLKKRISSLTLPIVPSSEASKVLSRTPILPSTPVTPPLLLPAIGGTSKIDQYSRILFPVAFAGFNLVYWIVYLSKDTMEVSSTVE
smiles,measurement,setting,value
O=Cc1ccccc1C=O,outcome,[1],inactive
same,outcome,[2],inactive
same,outcome,[3],inactive
same,AC50,[4],17.7 µM (active)
same,outcome,[5],inactive
same,outcome,[6],inactive
same,outcome,[7],inactive
Cc1c2ccccc2c(C)c2c1ccc1ccccc12,outcome,[1],inactive
same,outcome,[8],inactive
same,outcome,[9],inactive
CCOc1cccc(-n2cc(C(=O)N3CCN(c4cc(C(=O)O)c5ccccc5c4)CC3)nc2-c2ccc(C)cc2)c1,outcome,[1],inactive
same,outcome,Caspase-1 (Homo sapiens),inactive
CCCCCC(=O)O,outcome,[1],inactive
same,outcome,[10],inactive
COc1cc(C(=O)NC2CCN(C)CC2)ccc1Nc1ncc2c(n1)N(C1CCCC1)CC(F)(F)C(=O)N2C,outcome,[1],inactive
same,AC50,[11],23.4 µM (active)
same,outcome,[10],inactive
same,outcome,[12],inactive
same,outcome,[13],inactive
same,outcome,[14],inactive
same,outcome,[3],inactive
same,AC50,[15],6.13 µM (active)
same,outcome,[16],inactive
same,outcome,[17],inactive
same,AC50,[7],3.01 µM (active)
N#C[C@@H]1CC(F)(F)CN1C(=O)CNC1CC2CCC(C1)N2c1ncccn1 (some centres undefined),outcome,[1],inactive
same,outcome,[2],inactive
CCC(C)N(C)C(=O)c1cc2ccccc2c(-c2ccccc2Cl)n1 (centres undefined),outcome,[1],inactive
same,outcome,[10],inactive
same,outcome,[18],inactive
same,outcome,[16],inactive
same,AC50,[19],10.2 µM (active)
same,outcome,[20],inactive
same,AC50,[7],9.67 µM (active)
